Our source for the Potency values is PubChem BioAssay (Tox21).

Results filed as inconclusive are left out. The source holds several records for some structures; these can differ, active in one and inactive in another. Activity calls are given as the source filed them. Unless noted, the call rests on the fitted dose curve.

Experiment [1] is described as follows: Nuclear factor erythroid 2-related factor 2/antioxidant responsive element (Nrf2/ARE) small molecule agonists: qHTS cell viability counter screen in human keratinocytes (AID 1919968; active means well fitted curve in the direction sought with a large enough effect in the repeat runs; an effect the other way counts as inactive or inconclusive; further: nearly all actives have a fitted effect of over 55% in size). The method, boiled down:
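Stably transfected HaCaT (KeratinoSens), 1,500/well. Test agents in DMSO were applied for 23 h, 37 C/5% CO2. CellTiter-Fluor was incubated 1 h before the fluorescence read.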

The nature of experiment [2]: Nuclear factor erythroid 2-related factor 2/antioxidant responsive element (Nrf2/ARE) small molecule agonists: luciferase reporter gene qHTS assay in human keratinocytes (AID 1919969). Further: nearly all actives have a fitted effect of over 35% in size. Further: potency means the concentration at half of the fitted maximal effect.
For experiment [3], the target named is Gonadotropin-releasing hormone receptor (Homo sapiens) (UniProt P30968). As to the kind of experiment: Human gonadotropin-releasing hormone receptor (GnRHR) small molecule agonists, calcium flux assay in GnRHR-HEK293 cells (AID 1920063). Further: nearly all actives have a fitted effect of over 35% in size. The method in brief: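 Stable human GnRHR HEK293 line. 18 h plating, then calcium dye for 1 h at 37 C. Agonist-mode compound addition from DMSO stocks; fluorescence monitored 3 min.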

Experiment [4] has as its target KiSS-1 receptor (Homo sapiens) (UniProt Q969F8). Briefly: Human kisspeptin (KISS1R) small molecule agonists, calcium flux assay in KISS1R-HEK293 cells (AID 1920064; active means well fitted curve in the direction sought with a large enough effect in the repeat runs; an effect the other way counts as inactive or inconclusive). The method, boiled down: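 After overnight (18 h) culture at 37 C/5% CO2, human KISS1R-HEK293 cells received calcium dye for 1 h, then test compound; emission at 540 nm (excitation 480 nm) was tracked for 3 min.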

The nature of experiment [5]: G protein-coupled receptor (GPCR) small molecule agonists, calcium flux assay: HEK293 wild type cell line counter screen (AID 1920065). The method in brief:
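Following 18 h incubation at 37 C/5% CO2, plates got calcium dye for 1 h; compounds, ATP or DMSO were then pinned in and fluorescence followed kinetically (480/540 nm).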

The nature of experiment [6]: p53 small molecule agonists, cell-based qHTS assay with human liver microsomes (AID 1963577).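 Further: p53 response element beta-lactamase reporter cells with liver microsomes plus NADPH.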 The method, boiled down: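 Metabolically competent format: test substances, human liver microsomes and NADPH (both 0.5 mg/mL final) incubated with p53RE-bla cells 16 h at 37 C. Beta-lactamase reporter signal then quantified by fluorescence.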
Experiment [7] in a line: p53 small molecule agonists, cell-based qHTS assay with rat liver microsomes (AID 1963578). The method, boiled down:
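Each plate received p53RE-bla cells, then compound, then rat liver microsomes and NADPH (both 0.5 mg/mL final). Plates were held 16 h at 37 C, and beta-lactamase activity was detected with LiveBLAzer over 2 h.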

Experiment [8] can be described thus: p53 small molecule agonists, cell-based qHTS assay with human liver microsomes: qHTS cell viability counter screen (AID 1963579). Further: nearly all actives have a fitted effect of over 45% in size. The method in brief: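 Tox21 library compounds, delivered from DMSO stocks, were tested on p53RE-bla cells together with 0.5 mg/mL human liver microsomes and 0.5 mg/mL NADPH (final) over 16 h at 37 C; CellTiter-Glo luminescence served as the cytotoxicity measure.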

A short description of experiment [9]: p53 small molecule agonists, cell-based qHTS assay with rat liver microsomes: qHTS cell viability counter screen (AID 1963580). Further: nearly all actives have a fitted effect of over 45% in size. The method, boiled down:
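After the beta-lactamase ratio was read, CellTiter-Glo was added to the same wells and luminescence measured at 30 min; cells had been treated 16 h at 37 C with compounds, rat liver microsomes and NADPH (0.5 mg/mL final each).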

Experiment [10] is described as follows: p53 small molecule agonists, cell-based qHTS assay: qHTS cell viability counter screen (AID 1963581). Further: nearly all actives have a fitted effect of over 45% in size. The method, boiled down:
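qHTS counter screen: 16 h compound exposure at 37 C of p53RE-bla HCT-116 cells (4,000 per well, seeded 5 h prior), cell viability by ATP luminescence.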

A short description of experiment [11]: p53 small molecule agonists, cell-based qHTS assay (AID 1963582; active means well fitted activation curve with a large enough effect in the signal ratio in the repeat runs, not every such curve was filed as active; the % refers to the signal ratio). The method, boiled down: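 Measured: fluorescence from cleaved LiveBLAzer substrate. System: p53RE-bla cells, 16 h compound treatment at 37 C, 2 h substrate step at room temperature.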
Experiment [12] concerns the target 5-hydroxytryptamine receptor 2A (Homo sapiens) (UniProt P28223). As to the kind of experiment: 5-hydroxytryptamine receptor 2A (HTR2A) small molecule antagonists, cell-based qHTS assay (AID 1963586). Further: nearly all actives have a fitted effect of over 45% in size. The method, boiled down: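 CHO cells stably expressing human HTR2A were plated for 18 h at 37 C, then loaded with calcium dye for 1 h. Compounds were preincubated 5 min at room temperature before DOI (4 nM solution) was added. Kinetic fluorescence was read for 3 min.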

For experiment [13] the target is unchanged. Briefly: 5-hydroxytryptamine receptor 2A (HTR2A) small molecule agonists, cell-based qHTS assay (AID 1963587). Further: nearly all actives have a fitted effect of over 30% in size. The method, boiled down: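 CHO cells stably expressing human HTR2A, plated 18 h, loaded with calcium dye 1 h at 37 C. Agonist mode: compounds added and intracellular calcium fluorescence recorded kinetically for 2 min at 1 sec intervals.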
A short description of experiment [14]: cAMP Responsive Elements (CRE) small molecule agonists, cell-based qHTS assay (AID 1963590). The method, boiled down:
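Test agents in DMSO were incubated 3 h at 37 C/5% CO2 with CRE-bla HEK 293T cells seeded 18 h earlier; LiveBLAzer B/G FRET substrate was added and read after 2 h at room temperature.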

Experiment [15] is described as follows: cAMP Responsive Elements (CRE) small molecule antagonists, cell-based qHTS assay (AID 1963591; active means well fitted inhibition curve with a large enough effect in the signal ratio in the repeat runs, not every such curve was filed as active; the % refers to the signal ratio). The method in brief:
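Reporter line CRE-bla HEK 293T in dialyzed-FBS DMEM; cells preincubated 18 h, treated 3 h with compound plus NKH477 (0.25 uM final); LiveBLAzer FRET, 2 h RT.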

Experiment [16] concerns the target Beta-2 adrenergic receptor (Homo sapiens) (UniProt P07550). Briefly: Adrenergic beta2 receptor (ADRB2) small molecule antagonists, cell-based qHTS assay (AID 1963592). Further: series mostly up to about 92 µM; nearly all actives have a fitted effect of over 50% in size. The method, boiled down: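 Assay format: CHO-ADRB2 cells, 18-20hr seeding at 37C/5% CO2, then compound plus 1nM isoproterenol agonist mix for 0.5hr RT. Homogeneous time-resolved fluorescence cAMP detection after 1hr, expressed as 665/615 nm ratio.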

Experiment [17] shares this target. Briefly: Adrenergic beta2 receptor (ADRB2) small molecule agonists, cell-based qHTS assay (AID 1963593).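 Further: CHO cells stably overexpressing human ADRB2.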 The method, boiled down:
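CHO cells stably over-expressing ADRB2 were plated overnight at 37C, then dosed with compounds plus a stimulation mix containing 100uM IBMX and 25uM Ro-20-1724 for 0.5hr at room temperature. cAMP was measured by HTRF competition, 1hr.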

The target of experiment [18] is D(2) dopamine receptor (Homo sapiens) (UniProt P14416). As to the kind of experiment: Dopamine D2 receptor (DRD2) small molecule agonists, cell-based qHTS assay (AID 1963594). Further: nearly all actives have a fitted effect of over 35% in size. The method, boiled down:
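HEK293 cells stably expressing human DRD2, pre-treated with PDE inhibitor Ro20-1724 (0.1 mM final) and compound 10 min at room temperature, then stimulated with NKH477 (200nM […]) for 30 min. cAMP read by HTRF (665/620 nm).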

Experiment [19] has the same target. As to the kind of experiment: Dopamine D2 receptor (DRD2) small molecule antagonists, cell-based qHTS assay (AID 1963595; active means well fitted inhibition curve with a large enough effect in the signal ratio in the repeat runs, with a control signal flat; the % refers to the signal ratio). The method in brief: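 HTRF cAMP read-out at 665 and 620 nm emission (340 nm excitation). Antagonist mode: compounds were tested against 12 nM quinpirole in DRD2-HEK293 cells, with 200 nM NKH477 raising cAMP and 0.1 mM Ro20-1724 blocking its breakdown.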

For experiment [20], the target named is Muscarinic acetylcholine receptor M1 (Homo sapiens) (UniProt P11229). As to the kind of experiment: Cholinergic receptor muscarinic 1 (CHRM1) small molecule antagonists, cell-based qHTS assay (AID 1963588). Further: nearly all actives have a fitted effect of over 40% in size. The method, boiled down: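 Compounds were tested at 15 concentrations in three independent runs. Dye-loaded CHRM1-CHO cells were exposed 5 min at room temperature before stimulation by acetylcholine added at 50nM. Intracellular calcium was read kinetically on FDSS for 3 min.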
Sequence of Muscarinic acetylcholine receptor M1 (Homo sapiens) (P11229 whole entry, looked up): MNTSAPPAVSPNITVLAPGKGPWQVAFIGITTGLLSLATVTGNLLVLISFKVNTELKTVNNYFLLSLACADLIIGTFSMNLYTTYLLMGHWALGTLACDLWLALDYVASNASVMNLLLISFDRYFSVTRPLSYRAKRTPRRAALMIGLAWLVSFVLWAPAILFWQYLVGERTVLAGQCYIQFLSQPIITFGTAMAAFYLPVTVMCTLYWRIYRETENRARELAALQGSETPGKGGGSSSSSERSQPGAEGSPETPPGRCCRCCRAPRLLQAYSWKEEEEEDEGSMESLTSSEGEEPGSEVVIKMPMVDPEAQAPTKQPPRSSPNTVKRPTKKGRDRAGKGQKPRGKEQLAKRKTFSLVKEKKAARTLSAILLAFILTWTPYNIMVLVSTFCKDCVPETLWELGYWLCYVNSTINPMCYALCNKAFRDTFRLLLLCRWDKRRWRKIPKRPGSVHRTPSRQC

Sequence of Beta-2 adrenergic receptor (Homo sapiens) (P07550 whole entry, looked up): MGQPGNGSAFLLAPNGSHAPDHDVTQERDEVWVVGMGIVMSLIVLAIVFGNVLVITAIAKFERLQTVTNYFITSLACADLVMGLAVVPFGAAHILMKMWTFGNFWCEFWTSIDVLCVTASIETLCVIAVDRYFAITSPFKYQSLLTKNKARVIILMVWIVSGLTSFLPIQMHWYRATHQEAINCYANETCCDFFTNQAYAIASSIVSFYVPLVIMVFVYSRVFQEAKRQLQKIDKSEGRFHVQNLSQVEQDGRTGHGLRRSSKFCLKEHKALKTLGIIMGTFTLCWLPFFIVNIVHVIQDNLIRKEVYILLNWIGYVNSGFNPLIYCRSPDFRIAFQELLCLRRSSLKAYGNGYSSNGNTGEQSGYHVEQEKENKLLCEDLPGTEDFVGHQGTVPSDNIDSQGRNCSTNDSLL
Sequence of KiSS-1 receptor (Homo sapiens) (Q969F8 whole entry, looked up): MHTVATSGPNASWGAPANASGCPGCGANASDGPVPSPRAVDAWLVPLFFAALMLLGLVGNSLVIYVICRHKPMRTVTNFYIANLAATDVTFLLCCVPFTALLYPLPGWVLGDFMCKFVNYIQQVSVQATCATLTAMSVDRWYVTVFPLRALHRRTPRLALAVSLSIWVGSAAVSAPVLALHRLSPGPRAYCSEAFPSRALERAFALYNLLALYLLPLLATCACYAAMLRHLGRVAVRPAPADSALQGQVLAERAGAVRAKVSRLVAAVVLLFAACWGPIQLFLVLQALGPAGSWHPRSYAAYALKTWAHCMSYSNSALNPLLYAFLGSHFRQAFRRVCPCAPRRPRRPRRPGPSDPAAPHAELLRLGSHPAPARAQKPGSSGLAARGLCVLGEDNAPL
Sequence of 5-hydroxytryptamine receptor 2A (Homo sapiens) (P28223 whole entry, looked up): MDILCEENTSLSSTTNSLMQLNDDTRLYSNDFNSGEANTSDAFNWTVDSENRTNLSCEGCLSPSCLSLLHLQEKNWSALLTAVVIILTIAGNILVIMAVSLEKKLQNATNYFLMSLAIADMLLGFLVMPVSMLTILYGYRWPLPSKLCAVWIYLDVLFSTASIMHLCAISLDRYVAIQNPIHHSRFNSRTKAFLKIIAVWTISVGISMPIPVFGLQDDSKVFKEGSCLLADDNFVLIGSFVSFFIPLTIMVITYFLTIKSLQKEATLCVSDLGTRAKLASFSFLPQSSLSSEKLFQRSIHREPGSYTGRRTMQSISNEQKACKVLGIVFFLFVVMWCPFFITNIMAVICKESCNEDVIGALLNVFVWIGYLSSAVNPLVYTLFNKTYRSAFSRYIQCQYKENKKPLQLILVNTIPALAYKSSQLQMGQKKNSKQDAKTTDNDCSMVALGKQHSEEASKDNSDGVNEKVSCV
Sequence of Gonadotropin-releasing hormone receptor (Homo sapiens) (P30968 whole entry, looked up): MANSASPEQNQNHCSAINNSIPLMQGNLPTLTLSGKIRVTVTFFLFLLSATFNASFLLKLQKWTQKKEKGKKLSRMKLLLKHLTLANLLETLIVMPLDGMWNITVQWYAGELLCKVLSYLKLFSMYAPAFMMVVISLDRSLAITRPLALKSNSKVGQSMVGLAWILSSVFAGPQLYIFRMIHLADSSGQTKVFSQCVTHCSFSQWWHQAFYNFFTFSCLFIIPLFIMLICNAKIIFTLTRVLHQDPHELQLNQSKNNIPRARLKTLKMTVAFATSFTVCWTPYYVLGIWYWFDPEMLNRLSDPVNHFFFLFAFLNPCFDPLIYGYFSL
Sequence of D(2) dopamine receptor (Homo sapiens) (P14416 whole entry, looked up): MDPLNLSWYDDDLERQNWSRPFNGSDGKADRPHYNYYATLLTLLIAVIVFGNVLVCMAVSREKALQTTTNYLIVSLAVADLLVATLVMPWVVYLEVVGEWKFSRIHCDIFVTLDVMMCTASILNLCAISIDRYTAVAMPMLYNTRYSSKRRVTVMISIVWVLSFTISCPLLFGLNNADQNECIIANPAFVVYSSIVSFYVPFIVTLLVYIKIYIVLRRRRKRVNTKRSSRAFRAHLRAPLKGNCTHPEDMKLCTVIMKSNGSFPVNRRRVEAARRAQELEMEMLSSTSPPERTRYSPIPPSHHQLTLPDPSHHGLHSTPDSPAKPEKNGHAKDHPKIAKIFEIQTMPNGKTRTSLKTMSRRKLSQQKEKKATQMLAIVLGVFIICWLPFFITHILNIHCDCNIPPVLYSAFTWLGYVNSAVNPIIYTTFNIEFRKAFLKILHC

With `C=CC(C)(CCC=C(C)C)OC(C)=O` (configuration not stated), the Potency result in experiment [1], in experiment [2], in experiment [3], in experiment [4], in experiment [5] and in [6] was “inactive” in each case. For the same compound, the Potency result in experiment [7], in [8], in experiment [9], in [10], in experiment [11] and in [12] was “inactive” each time. The Potency entry in experiment [13], in experiment [14], in [15], in experiment [16], in experiment [17] and in experiment [18] was “inactive” in each case. Besides, the Potency result in experiment [19] is “inactive”.

`CCCCCCCC(=O)OCC(COC(=O)CCCCCCC)OC(=O)CCCCCCC`: the Potency entry in experiment [1], in experiment [2], in [3], in [4], in [5] and in experiment [6] was “inactive” each time. Further, the Potency entry in [7], in [8], in [9], in experiment [10], in experiment [11] and in experiment [12] was “inactive” throughout. In addition, the Potency entry in [13], in experiment [20], in experiment [16], in experiment [17] and in experiment [19] was “inactive” each time.

For `CC(=O)OCC(=O)[C@@]12N=C(C)O[C@@H]1C[C@H]1[C@@H]3CCC4=CC(=O)C=C[C@]4(C)[C@H]3[C@@H](O)C[C@@]12C`, the Potency result in experiment [1], in [2], in experiment [3], in experiment [4], in experiment [5] and in [6] was “inactive” throughout. In addition, the Potency result in [7], in experiment [8], in experiment [9], in experiment [10], in experiment [11] and in experiment [12] was “inactive” in each case. Besides, the Potency result in experiment [13], in [14], in [15], in experiment [16], in [18] and in [19] was “inactive” throughout.

In the case of `C=CCNCC=C`, the Potency entry in experiment [1], in experiment [2], in experiment [3], in experiment [4], in experiment [5] and in experiment [6] was “inactive” each time. Moreover, the Potency entry in experiment [7], in [8], in [9], in experiment [10], in experiment [11] and in [12] was “inactive” throughout. Besides, the Potency entry in [20], in [14], in experiment [15], in experiment [16], in [17] and in [18] was “inactive” each time. Moreover, the Potency entry in [19] was “inactive”.

In the case of `CCOCCO`, the Potency entry in experiment [1], in [2], in experiment [3], in experiment [4], in [5] and in [6] was “inactive” in each case. The Potency result in [7], in experiment [8], in [9], in experiment [10], in [11] and in experiment [12] was “inactive” throughout. Moreover, the Potency entry in [14], in experiment [15], in [16] and in experiment [18] was “inactive” each time.

Turning to `Cc1ccccc1C=O`, the Potency entry in experiment [1], in [2], in experiment [3], in experiment [4], in experiment [5] and in [6] was “inactive” throughout. The Potency entry in experiment [7], in [8], in [9], in experiment [10], in experiment [11] and in experiment [12] was “inactive” throughout. The Potency result in [14], in [15], in experiment [16], in experiment [17], in [18] and in experiment [19] was “inactive” in each case.

As to `CCCCCCCC/C=C\CCCCCCCC(=O)O`, the Potency entry in experiment [1], in experiment [2], in experiment [3], in experiment [4], in [5] and in experiment [6] was “inactive” each time. Further, the Potency result in experiment [7], in [8], in experiment [9], in experiment [10], in experiment [11] and in [12] was “inactive” in each case. Besides, the Potency entry in experiment [20], in experiment [14], in experiment [15], in [16], in experiment [17] and in [18] was “inactive” in each case. In experiment [19], the Potency result is “inactive”.

For the compound `O=c1c(O)c(-c2ccc(O)cc2)oc2cc(O)cc(O)c12`, the Potency result in experiment [1], in [3], in experiment [4], in experiment [5], in [6] and in [7] was “inactive” throughout. The Potency entry in experiment [8], in [9], in experiment [10], in [11], in [12] and in experiment [13] was “inactive” in each case. Further, the Potency result in [20], in experiment [16] and in experiment [18] was “inactive” each time. For the same compound, the Potency in [2] was 17.2 µM (active) and inactive.
